Laboratory results as given in PubChem BioAssay AID1159580 (chemical genetic matrix, 2015).
In all, about 5,500 compounds went through this assay and about 2,000 (36%) were called active. Not shown: some 18% with an inconclusive outcome. Cut-off read from the data, not from the text of the source: active = normalized growth mostly below about 0.91 (no sharp cut-off); inconclusive = no clear call, values can overlap the other calls; inactive = mostly above about 0.92. This is one part of the list.

Test: chemical genetic growth profiling, strain panel (AID 1159580);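 note: tested at 20 µM; growth read once vehicle control cultures reached saturation at 30 °C; 1 = growth at the plate median or of vehicle wells; lower values mean less growth of the strain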
Settings: growth OD

Measured: normalized growth

NC(N)=O
inactive: S. cerevisiae deletion strains, locus YJR075W, strain HOC1, active compounds read low 1.02 | S. cerevisiae deletion strains, locus YKL009W, strain mrt4, active compounds read low 1 | S. cerevisiae deletion strains, locus YKL068W, active compounds read low 0.992 | S. cerevisiae deletion strains, locus YKL085W, strain MDH1 (second series), active compounds read low 0.994 | S. cerevisiae deletion strains, locus YKL085W, strain MDH1, active compounds read low 0.994 | S. cerevisiae deletion strains, locus YKL160W, strain elf1, active compounds read low 1.02 | S. cerevisiae deletion strains, locus YKL190W, strain CNB1, active compounds read low 1 | S. cerevisiae deletion strains, locus YKR001C, strain vps1, active compounds read low 1 | S. cerevisiae deletion strains, locus YKR026C, strain gcn3, active compounds read low 1.01 | S. cerevisiae deletion strains, locus YKR091W, strain srl3, active compounds read low 1 | S. cerevisiae deletion strains, locus YLL001W, strain dnm1, active compounds read low 1.01 | S. cerevisiae deletion strains, locus YLL026W, active compounds read low 1.02 | S. cerevisiae deletion strains, locus YLL041C, strain sdh2, active compounds read low 1.01 | S. cerevisiae deletion strains, locus YLR027C, strain aat2, active compounds read low 1.02 | S. cerevisiae deletion strains, locus YLR039C, strain RIC1, active compounds read low 1.05 | S. cerevisiae deletion strains, locus YLR058C, strain SHM2, active compounds read low 0.99 | S. cerevisiae deletion strains, locus YLR102C, strain apc9, active compounds read low 0.986 | S. cerevisiae deletion strains, locus YLR113W, strain HOG1, active compounds read low 0.993 | S. cerevisiae deletion strains, locus YLR221C, strain rsa3, active compounds read low 0.98 | S. cerevisiae deletion strains, locus YLR258W, strain gsy2, active compounds read low 1 | S. cerevisiae deletion strains, locus YLR262C, strain YPT6 (second series), active compounds read low 1.03 | S. cerevisiae deletion strains, locus YLR262C, strain YPT6, active compounds read low 1.08 | S. cerevisiae deletion strains, locus YLR268W, strain sec22, active compounds read low 1.02 | S. cerevisiae deletion strains, locus YLR320W, strain mms22, active compounds read low 1 | S. cerevisiae deletion strains, locus YLR330W, strain CHS5, active compounds read low 0.988 | S. cerevisiae deletion strains, locus YLR342W, strain FKS1 (second series), active compounds read low 0.96 | S. cerevisiae deletion strains, locus YLR342W, strain FKS1, active compounds read low 1.01 | S. cerevisiae deletion strains, locus YLR357W, strain rsc2, active compounds read low 1.04 | S. cerevisiae deletion strains, locus YLR370C, strain arc18, active compounds read low 1.02 | S. cerevisiae deletion strains, locus YLR371W, strain rom2, active compounds read low 0.985 | S. cerevisiae deletion strains, locus YLR384C, strain iki3, active compounds read low 1.01 | S. cerevisiae deletion strains, locus YLR418C, strain cdc73, active compounds read low 1.01 | S. cerevisiae deletion strains, locus YML016C, strain PPZ1, active compounds read low 0.999 | S. cerevisiae deletion strains, locus YML032C, strain rad52, active compounds read low 1 | S. cerevisiae deletion strains, locus YML120C, strain ndi1, active compounds read low 1.03 | S. cerevisiae deletion strains, locus YML124C, strain tub3, active compounds read low 0.993 | S. cerevisiae deletion strains, locus YMR058W, strain fet3, active compounds read low 1.02 | S. cerevisiae deletion strains, locus YMR078C, strain ctf18, active compounds read low 0.992 | S. cerevisiae deletion strains, locus YMR125W, strain sto1, active compounds read low 1 | S. cerevisiae deletion strains, locus YMR129W, active compounds read low 1.01 | S. cerevisiae deletion strains, locus YMR205C, strain PFK2, active compounds read low 1.02 | S. cerevisiae deletion strains, locus YMR223W, strain ubp8, active compounds read low 0.992 | S. cerevisiae deletion strains, locus YMR231W, strain pep5, active compounds read low 1 | S. cerevisiae deletion strains, locus YMR263W, strain SAP30, active compounds read low 1.03 | S. cerevisiae deletion strains, locus YMR307W, strain GAS1, active compounds read low 1.02 | S. cerevisiae deletion strains, locus YNL067W, strain RPL9B, active compounds read low 1.05 | S. cerevisiae deletion strains, locus YNL071W, strain lat1, active compounds read low 1.01 | S. cerevisiae deletion strains, locus YNL128W, strain TEP1, active compounds read low 1.02 | S. cerevisiae deletion strains, locus YNL153C, strain GIM3, active compounds read low 1.02 | S. cerevisiae deletion strains, locus YNL183C, strain NPR1, active compounds read low 0.963 | S. cerevisiae deletion strains, locus YNL209W, strain ssb2, active compounds read low 1.01 | S. cerevisiae deletion strains, locus YNL233W, strain BNI4, active compounds read low 1 | S. cerevisiae deletion strains, locus YNL248C, strain rpa49, active compounds read low 0.978 | S. cerevisiae deletion strains, locus YNL250W, strain rad50, active compounds read low 0.991 | S. cerevisiae deletion strains, locus YNL271C, strain bni1, active compounds read low 0.988 | S. cerevisiae deletion strains, locus YNL298W, strain CLA4, active compounds read low 1 | S. cerevisiae deletion strains, locus YNL307C, strain MCK1, active compounds read low 0.993 | S. cerevisiae deletion strains, locus YNL322C, strain KRE1 (second series), active compounds read low 1.01 | S. cerevisiae deletion strains, locus YNL322C, strain KRE1, active compounds read low 1 | S. cerevisiae deletion strains, locus YNR049C, strain mso1, active compounds read low 1.02 | S. cerevisiae deletion strains, locus YNR052C, strain pop2, active compounds read low 0.974 | S. cerevisiae deletion strains, locus YOL006C, strain TOP1, active compounds read low 1.21 | S. cerevisiae deletion strains, locus YOL012C, strain htz1 1.36 | S. cerevisiae deletion strains, locus YOL147C, strain pex11, active compounds read low 0.993 | S. cerevisiae deletion strains, locus YOR001W, strain rrp6, active compounds read low 1.02 | S. cerevisiae deletion strains, locus YOR061W, strain CKA2, active compounds read low 0.997 | S. cerevisiae deletion strains, locus YOR069W, strain VPS5, active compounds read low 1.07 | S. cerevisiae deletion strains, locus YOR070C, strain gyp1, active compounds read low 1.01 | S. cerevisiae deletion strains, locus YOR080W, strain dia2, active compounds read low 1.02 | S. cerevisiae deletion strains, locus YOR083W, strain WHI5, active compounds read low 1 | S. cerevisiae deletion strains, locus YOR106W, strain vam3, active compounds read low 1.02 | S. cerevisiae deletion strains, locus YOR136W, strain idh2, active compounds read low 0.993 | S. cerevisiae deletion strains, locus YOR144C, strain elg1, active compounds read low 0.992 | S. cerevisiae deletion strains, locus YOR184W, strain ser1, active compounds read low 0.992 | S. cerevisiae deletion strains, locus YOR231W, strain MKK1, active compounds read low 0.993 | S. cerevisiae deletion strains, locus YOR265W, strain rbl2, active compounds read low 1.02 | S. cerevisiae deletion strains, locus YOR270C, strain vph1, active compounds read low 1.02 | S. cerevisiae deletion strains, locus YOR290C, strain snf2, active compounds read low 0.992 | S. cerevisiae deletion strains, locus YOR316C, strain cot1, active compounds read low 0.985 | S. cerevisiae deletion strains, locus YPL051W, strain arl3, active compounds read low 1.01 | S. cerevisiae deletion strains, locus YPL055C, strain LGE1, active compounds read low 1.07 | S. cerevisiae deletion strains, locus YPL078C, strain atp4, active compounds read low 1.02 | S. cerevisiae deletion strains, locus YPL106C, strain sse1, active compounds read low 0.987 | S. cerevisiae deletion strains, locus YPL240C, strain hsp82, active compounds read low 1.01 | S. cerevisiae deletion strains, locus YPL241C, strain CIN2, active compounds read low 1.07 | S. cerevisiae deletion strains, locus YPL256C, strain CLN2, active compounds read low 1 | S. cerevisiae deletion strains, locus YPR119W, strain clb2, active compounds read low 0.992 | S. cerevisiae deletion strains, locus YPR141C, strain kar3, active compounds read low 1 | S. cerevisiae deletion strains, locus YPR163C, strain tif3, active compounds read low 0.996 | S. cerevisiae deletion strains, locus YPR167C, strain met16, active compounds read low 0.989 | S. cerevisiae deletion strains, strain wtn01, active compounds read low 0.999 | S. cerevisiae strains, strain wild type, active compounds read low 0.991
